HT1080-NT tox: kills 2HG-producing HT-1080-NT fibrosarcoma cells; HT-1080-NT fibrosarcoma viability, CellTiter-Glo ATP luminescence, 48 h; 360,000 compounds, 1.6% hits; Potency, µM (top dose mostly 46.1 µM), for inactives: at the highest dose activity, negative = less viability, hits mostly cytotoxic;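 also: NT is the 2HG producing partner of a matched IDH1 knockdown line; potency is read from the fitted curve at half-maximal effect; 0% = DMSO-treated cells and -100% = media-only wells without cells; nearly all actives have a fitted effect of over 55% in size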
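Viability of the 2HG-overproducing fibrosarcoma line after 48 hours of compound exposure at 37 degrees C was determined by luminescence with CellTiter-Glo, and concentration-effect curves were then fitted and categorized.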
HT1080 IDH1KD tx: toxicity to HT-1080 IDH1 knockdown cells (counter line); 360,000 compounds, 2% hits; HT-1080 IDH1 knockdown viability, ATP luminescence, 48 h; Potency, µM (top dose mostly 46.1 µM), for the others: at the top dose activity, negative = toxicity, usual class: cytotoxic; AID 686971;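 also: potency is read from the fitted curve at half-maximal effect; 0% = DMSO wells and -100% = cell-free medium wells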
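CellTiter-Glo luminescence after 48 h compound exposure at 37 degrees C of IDH1-knockdown HT-1080 cells in 5% FBS RPMI. %Activity scaled between DMSO wells and cell-free media wells, with curves fitted and assigned curve classes.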
uPA surface inh: blocks generation of uPA at the cell surface. Potency, µM (series often up to 38.3 µM), for inactives: at the top dose activity change, negative = inhibition, hits mostly inhibitors. cell surface uPA generation assay, qHTS. 330,000 compounds, 0.31% hits; active = well fitted inhibition curve with a large enough effect; inconclusive = small, poorly fitted or top-dose-only effect; inactive = no such curve, though single readings can be large or run the other way; tested in mouse RAW 264.7 cells; also: potency is read from the fitted curve at half-maximal effect; nearly all actives have a fitted effect of over 55% in size
DT40 TDP1 CPT: growth inhibition of DT40 Tdp1-/-;hTDP1 cells with camptothecin (screen for TDP1 inhibitors) | Potency, µM (titrated, usually from 46.2 µM), without a hit: at the highest dose activity change, negative = growth inhibition, usual class: inhibitors | chicken DT40 Tdp1-/-;hTDP1 cells + 20 nM CPT, ATP luminescence, 48 h | 420,000 compounds, 12% hits | AID 686979; also: potency is read from the fitted curve at half-maximal effect; nearly all actives have a fitted effect of over 55% in size
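Cell growth measured by CellTiter-Glo luminescence after a minimum 48 h, 37 C compound exposure with 20 nM CPT in Tdp1-knockout DT40 cells stably expressing hTDP1, seeded 400/well; qHTS titration format.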
IL-1B inflam inh: blocks inflammasome-driven IL-1 beta release; THP-1 LPS/ATP IL-1B secretion, AlphaLISA, 16 h; stronger effect = lower value; activity change, % at 57.5 µM; 360,000 compounds, 4.7% hits; AID 743279; in the data active = activity change below about -50%; inconclusive = mostly about -30% to -49%
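THP-1 cells pretreated 1 hr with compounds (up to 57.5 uM final), then stimulated with LPS (250 ng/mL final) plus ATP (1.25 mM final); secreted IL-1B measured by AlphaLISA after 16 hr, decreased signal indicating inhibition.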
DT40 TDP1 no CPT: qHTS for Inhibitors of human tyrosyl-DNA phosphodiesterase 1 (TDP1): qHTS in cells in absence of CPT; AID 686978, 2013; DT40 Tdp1-/- hTDP1 cells, no CPT, ATP luminescence, 48 h; 420,000 compounds, 15% hits; Potency, µM (doses to about 46.2 µM), inactives show at the top dose activity change, negative = growth inhibition, actives largely listed as inhibitors; also: potency is read from the fitted curve at half-maximal effect; nearly all actives have a fitted effect of over 55% in size
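Growth of hTDP1-complemented DT40 Tdp1-knockout cells is measured by ATP luminescence after at least 48 hr compound exposure at 37 °C, with DMSO substituting for the 20 nM CPT used in the parallel screen.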
The depositor's hits bear a star; ? = inconclusive; nt = not tested or not shown; ! = a repeat was not active; [ ] = dose if it differs, or a comment. An excerpt weighted towards active compounds, which were near 19% of everything screened. Unless noted, calls follow the shape of the dose curve; as a rule, active = well fitted curve in the direction sought with a large enough effect; inconclusive = small, poorly fitted or top-dose-only effect, or another doubt; inactive = no such curve, though single readings can be large; an effect the other way counts as inactive or inconclusive. Unless noted, % is scaled to controls: 0 for no effect and ±100 for the full control effect.

SMILES	HT1080-NT tox	HT1080 IDH1KD tx	uPA surface inh	DT40 TDP1 CPT	IL-1B inflam inh	DT40 TDP1 no CPT
CCC(C)Sc1cc(-c2nc3ccccn3c2NC2CCCCC2)ccc1OC (stereo not given)	26µM*	18µM*	?	12µM*	-91*	15µM*
COc1ccc(NC(=O)N2CC[C@@]3(CCCN(C(=O)Oc4ccccc4)C3)C2)cc1	nt	nt	nt	8%	nt	-2%
CCCCCCC(=O)N/N=C/c1c(O)n(CCCC)c(=S)[nH]c1=O	?	?	-1%	?	121	18µM*
O=C(Oc1ccccc1)N1CCC2(CCCN(C(c3ccccc3)c3ccccc3)C2)CC1	nt	nt	nt	10%	nt	-13%
c1ccc(CN2CCC3(CCNCC3)CC2)cc1	nt	nt	nt	4.6µM*	nt	3.3µM*
COC(=O)C1=C(C)NC(COC(N)=O)=C(C(=O)OC(C)C)C1c1cccc(Cl)c1Cl (stereo not given)	nt	nt	nt	30µM*	nt	33µM*
COc1ccccc1CCNCc1ccc(OC)c(OC)c1OC	-11%	-3%	4%	26µM*	?	12µM*
CCc1ccc(CNC(=O)C2CCN(C(=O)c3ccc(-n4c(C)cc5ccccc54)s3)CC2)cc1	nt	nt	nt	10µM*	nt	18µM*
ClC1=C(Cl)C2(Cl)C3C(Cl)C=CC3C1(Cl)C2(Cl)Cl (stereo not given)	24%	0%	7%	?	56	?
CC(=O)O[C@H]1CC[C@@]2(C)C(=CC[C@H]3[C@@H]4CC[C@H](C(C)=O)[C@@]4(C)CC[C@@H]32)C1	12%	11%	3%	?	1	16µM*!
CNC(=S)N1CCN(CCN=Cc2c(O)n(-c3ccc(C)cc3)c(=S)[nH]c2=O)CC1	-4%	27%	8%	4%	-14	-7%
O=Cc1cn(Cc2c(F)cccc2Cl)nc1-c1ccccc1	-18%	-12%	11%	?	-12	?
COc1ccc2cc1Oc1ccc(cc1)C[C@H]1c3cc(c(OC)cc3CCN1C)Oc1c(OC)c(OC)cc3c1[C@@H](C2)N(C)CC3	-19%	-14%	-18%	?	?	23µM*
CC1=NN=C(c2ccc(N)cc2)c2cc3c(cc2C1)OCO3	-19%	-5%	6%	30µM*	-18	27µM*
CCCCC(=O)Nc1c(C(=O)N2CCN(c3ccccc3F)CC2)oc2ccccc12	nt	nt	nt	15µM*	nt	9.2µM*
CN(C)CCCN1c2ccccc2Sc2ccc(Cl)cc21	15µM*!	?	?	11µM*!	0	23µM*!
CCCOC(=O)c1ccc(-[n+]2c(-c3ccccc3)cc(-c3ccccc3)cc2-c2ccccc2)cc1	21µM*	12µM*	?	1.2µM*	-86*	1.2µM*
O=C1OC(c2ccc(O)c(S(=O)(=O)O)c2)(c2ccc(O)c(S(=O)(=O)O)c2)c2c(Br)c(Br)c(Br)c(Br)c21	nt	nt	nt	8%	nt	6%
C[C@H](NC(=O)c1[nH]cnc1C(=O)Nc1ccc(Cl)cc1)c1ccccc1	?	?	-27%	?	-24	?
C=CCC[C@@H](Cc1ccc(F)cc1)C(=O)OC[C@H](Cc1c[nH]c2ccccc12)NC(=O)[C@H](CC=C)CC(=O)N(CCO)Cc1ccccc1	?	?	?	15µM*	-7	21µM*
CCCCOc1ccc(CN2CCN(CCO)CC2)cc1	10%	-11%	nt	-28%	13	-27%
Cc1ccc2cc(NC(=O)c3ccccc3)ccc2n1	-7%	-11%	?	-21%	0	10%
CN1CC(C(=O)c2cccc(C(F)(F)F)c2)C(c2ccc(Cl)cc2)C1 (stereo not given)	-14%	-23%	-6%	23µM*	-83*	?
CN(C)CCc1c[nH]c2cccc(OP(=O)(O)O)c12	nt	nt	nt	10%[92.5 µM]	nt	3%[92.5 µM]
CC(N)[C@H](O)c1ccccc1 (stereo not given in full)	nt	nt	nt	3%	nt	0%
SMILES	HT1080-NT tox	HT1080 IDH1KD tx	uPA surface inh	DT40 TDP1 CPT	IL-1B inflam inh	DT40 TDP1 no CPT
C=CCN1C(=O)/C(=C/c2cc(C)n(-c3cccnc3)c2C)C(=O)NC1=S	6%	6%	4%	?	-14	?
CNC1C2CN3CCC(O2)C13 (stereo not given)	nt	nt	nt	2%	nt	-3%
Oc1ccc2c3c1O[C@H]1c4oc5ccccc5c4C[C@]4(O)[C@H](C2)N(CC2CC2)CC[C@@]314	nt	nt	nt	9%	nt	-3%
OC[C@H]1OC(O)C[C@@H](O)[C@@H]1O (stereo not given in full)	?	17%	12%	3%	9	5%
Nc1c(C(=O)NCc2ccco2)c2nc3ccccc3nc2n1CCN1CCCCC1	?	?	?	23µM*	-63*	23µM*
N/C(Cc1ccc(Cl)cc1)=N\OC(=O)c1cccc2ccccc12	?	?	-18%	?	?	29µM*
CC12CC1(C)C(=O)N(c1cc(Cl)cc(Cl)c1)C2=O (stereo not given)	-2%	1%	?	-18%	-7	11%
CC(C)c1ccc(NC(=O)C2CCC(CNS(=O)(=O)c3ccc4c(c3)CCCC(=O)N4)CC2)cc1 (stereo not given)	nt	nt	nt	13µM*	nt	16µM*
COc1ccc(-c2nn(CCC#N)cc2C(=O)Nc2cccc([N+](=O)[O-])c2)cc1OC	4%	1%	30%	6%	0	12%
O=C1NCN(c2ccccc2)C12CCN(C(c1cccc3ccccc13)c1nnnn1C1CCCCC1)CC2 (stereo not given)	?	1%	nt	23µM*	42	?
Cc1cccc(CN2C(=O)CN=C(c3ccccc3)c3cc(Cl)ccc32)c1	nt	nt	nt	?	nt	16µM*
CC(=O)N1CCN(Cc2ccc(Cl)nc2)CC1	6%	0%	1%	15%	35	14%
CCN1CCN(S(=O)(=O)c2ccc(Cl)c(C(=O)Nc3ccc(C(=O)N(CC)CC)cc3)c2)CC1	27%	-11%	0%	15µM*	13	?
CCN1C[C@@]2(COC(=O)c3ccccc3N3C(=O)CC(C)C3=O)CC[C@H](OC)[C@]34C5C[C@@H]6[C@@H](OC)C[C@@](O)(C5[C@H]6OC)[C@@](O)(C13)[C@@H](OC)C24 (stereo not given in full)	nt	nt	nt	-6%	nt	0%
Nc1c2c(nc3sc4c(c13)CCCC4)CCCCC2	-11%	-19%	-7%	?	-18	18µM*
O=C(Nc1ncccc1O)c1ccc(S(=O)(=O)NCc2ccco2)cc1	-2%	-21%	nt	21µM*	68	23µM*
O=C(Cn1cnc2sc3c(c2c1=O)CCCC3)NCCCC(=O)N1CCC2(CC1)OCCO2	2%	-13%	0%	-18%	-3	-15%
Cc1ccc(S(=O)(=O)N(C)N=O)cc1	23%	2%	-11%	-15%	28	-19%
